Results reported in PubChem BioAssay (Tox21).
Results filed as inconclusive are left out. Entries that show only a call come without a potency. A number with no mark means an inactive call. The source made the active and inactive calls. Unless noted, calls follow the shape of the dose curve; as a rule, active = well fitted curve in the direction sought with a large enough effect in the repeat runs; inconclusive = weak or mixed curves; inactive = no such curve, though single readings can be large; an effect the other way counts as inactive or inconclusive.

What was measured:
[1] = qHTS assay to identify small molecule antagonists of the vitamin D receptor (VDR) signaling pathway - cell viability counter screen (AID 743225); also: nearly all actives have a fitted effect of over 50% in size
Outline: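 Compounds were pinned onto VDR-bla HEK 293T cells together with 1-alpha,25-dihydroxyvitamin D3 at 3 nM final. After 16 h at 37C and 5% CO2 plus the reporter readout, cell viability was measured by CellTiter-Glo luminescence (30 min, room temperature).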

[2] = qHTS assay to identify small molecule agonists of the NFkB signaling pathway (AID 1159509; active = well fitted curve in the direction sought with a large enough effect in the signal ratio in the repeat runs, not every such curve was filed as active; the % refers to the signal ratio; also: series mostly up to about 61 µM)
Outline: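 After overnight attachment, reporter cells received test compounds, DMSO or positive controls and were incubated 5 hr at 37 C. FRET substrate was then added for 1.5 hr at room temperature before dual-emission fluorescence reading.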

[3] = qHTS assay to identify small molecule agonists of the NFkB signaling pathway - cell viability counter screen (AID 1159515; calls by dose curve; also: series mostly up to about 61 µM; nearly all actives have a fitted effect of over 55% in size)
Outline: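 NFkB-bla ME-180 cells, 2,000/well, were plated overnight at 37 C, 5% CO2, then exposed to compounds in DMSO for 5 hr. After the bla FRET read, CellTiter-Glo was added to the same wells; luminescence was read after 30 min at room temperature.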

[4] = qHTS assay to identify small molecule agonists of the endoplasmic reticulum stress response signaling pathway (AID 1159516; active = well fitted activation curve with a large enough effect in the signal ratio in the repeat runs, not every such curve was filed as active; the % refers to the signal ratio)
Outline: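 CellSensor ESRE-bla HeLa cells, carrying a beta-lactamase reporter driven by the ER stress response element, were plated overnight and exposed to compounds for 5 hr at 37 C. Reporter activity was read as FRET substrate fluorescence after 2 hr at room temperature.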

[5] = qHTS assay to identify small molecule agonists of the endoplasmic reticulum stress response signaling pathway - cell viability counter screen (AID 1159517; calls by dose curve; also: series mostly up to about 61 µM; nearly all actives have a fitted effect of over 50% in size)
Outline: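 Luminescence readout: CellTiter-Glo, 30 min RT, same wells as the ESRE-bla reporter read. HeLa ESRE-bla, 1,500 cells/well, o/n 37 C; cpd 5 hr 37 C/5% CO2.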

[6] = qHTS assay to identify small molecule antagonists of the retinoid-related orphan receptor gamma (ROR-gamma) signaling pathway - cell viability counter screen (AID 1159520); also: nearly all actives have a fitted effect of over 50% in size
Outline: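 Tet-on ROR gamma CHO cells (1,000/well) were plated 4 hr, given compounds in DMSO for 2 hr at 37 C, then induced with 1 uM final doxycycline for 16 hr. Viability was read as ATP by CellTiter-Glo luminescence after 30 min.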

[7] = qHTS assay to identify small molecule agonists of the AP-1 signaling pathway - cell viability counter screen (AID 1159525; calls by dose curve; also: nearly all actives have a fitted effect of over 55% in size)
Outline: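 ME-180 AP-1-bla, 2500 cells/well, Opti-MEM + 0.5% dialyzed FBS; overnight 37 °C; cpd 15-pt titration, 5 h 37 °C; CellTiter-Glo 30 min RT; luminescence read; normalised to TOAB and DMSO controls.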

[8] = qHTS assay to identify small molecule agonists of the AP-1 signaling pathway (AID 1159526; calls by dose curve; also: potency is read from the fitted curve at half-maximal effect)
[9] = target: Retinoic acid receptor RXR-alpha (Homo sapiens) (UniProt P19793); assay: qHTS assay to identify small molecule agonists of the RXR signaling pathway (AID 1159527; calls by dose curve; also: nearly all actives have a fitted effect of over 35% in size; also: potency is read from the fitted curve at half-maximal effect)
Retinoic acid receptor RXR-alpha (Homo sapiens), sequence (P19793 whole entry, looked up): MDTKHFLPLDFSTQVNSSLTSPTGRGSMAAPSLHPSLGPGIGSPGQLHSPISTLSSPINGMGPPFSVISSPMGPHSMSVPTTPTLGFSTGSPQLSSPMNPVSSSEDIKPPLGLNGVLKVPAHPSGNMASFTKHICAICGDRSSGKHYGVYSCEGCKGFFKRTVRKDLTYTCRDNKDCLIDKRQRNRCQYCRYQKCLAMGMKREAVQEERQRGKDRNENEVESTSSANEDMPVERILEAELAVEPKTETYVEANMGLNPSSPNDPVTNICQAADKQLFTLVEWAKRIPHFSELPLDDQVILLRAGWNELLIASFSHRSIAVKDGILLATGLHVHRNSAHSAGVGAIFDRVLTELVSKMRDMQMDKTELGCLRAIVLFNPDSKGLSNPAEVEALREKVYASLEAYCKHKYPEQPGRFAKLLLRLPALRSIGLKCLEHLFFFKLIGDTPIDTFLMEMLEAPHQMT
Outline: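 Using 9-cis retinoic acid as the reference agonist, chemicals were tested in HEK 293T cells […] for 16 hr; substrate loading lasted 2 hr at room temperature.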

[10] = qHTS assay to identify small molecule antagonists of the retinoid acid receptor (RAR) signaling pathway - cell viability counter screen (AID 1159551); also: nearly all actives have a fitted effect of over 35% in size
Outline: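 C3RL4 cells were seeded overnight at 37 C, then treated with compounds plus 1 uM (final) retinol for 6 h at 37 C. Viability was read as ATP by CellTiter-Glo luminescence after 30 min at room temperature.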

[11] = qHTS assay to identify small molecule antagonists of the retinoic acid receptor (RAR) signaling pathway (AID 1159552; also: nearly all actives have a fitted effect of over 50% in size)
Outline: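 Test chemicals and DMSO controls were pin-transferred onto C3RL4 cells a day after seeding; retinol (1 uM final) followed at once. Luminescent reporter output was quantified after 6 hr of co-incubation and 30 min with detection reagent.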

[12] = qHTS assay to identify small molecule agonists of the retinoic acid receptor (RAR) signaling pathway (AID 1159553)
Outline: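 C3RL4 cells carrying a RARE luciferase reporter were plated overnight at 37 C, then exposed to compounds in DMSO for 6 hr at 37 C and 5% CO2. Luminescence was read 30 min after luciferase reagent addition at room temperature.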

[13] = qHTS assay to identify small molecule agonists of the RXR signaling pathway - cell viability counter screen (AID 1159529)
Outline: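 Compounds dissolved in DMSO were pinned onto HEK 293T cells carrying a beta-lactamase reporter under RXR-alpha control and incubated 16 hr. Cytotoxicity was then quantified by CellTiter-Glo luminescence.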

SMILES	Potency [1]	outcome [2]	outcome [3]	outcome [4]	outcome [5]	Potency [6]	outcome [7]	Potency [8]	Potency [9]	outcome [10]	Potency [11]	Potency [12]	Potency [13]	activity, negative = cytotoxicity [6]	viability change, negative = cytotoxic [7]	activation [8]	activation [9]	activity change, negative = cytotoxicity [13]	activity change, negative = cytotoxicity [10]	activity, negative = inhibition [11]
CC1(C)C(=O)N(Cl)C(=O)N1Br	inactive	inactive	inactive	inactive	inactive	inactive	inactive	inactive	inactive	inactive	inactive	inactive								
O=CCCc1ccccc1	inactive	inactive	inactive	inactive	inactive	inactive	inactive	inactive	19.5 µM (active)	inactive		inactive	inactive							
CCOC(=O)c1ccccc1O	inactive	inactive	inactive	inactive	inactive	inactive	inactive	inactive	inactive	inactive	inactive	inactive	inactive							
Cc1cn([C@@H]2O[C@H](CO)[C@@H](O)[C@@H]2F)c(=O)[nH]c1=O	inactive	inactive	inactive	inactive	inactive	inactive	inactive	inactive	inactive	inactive	inactive	inactive	inactive							
O=C(O)[C@@H]1CSCN1	inactive	inactive	inactive	inactive	inactive	inactive	inactive	inactive	inactive	inactive	inactive	inactive	inactive							
O=C(O[C@@H](C(=O)O)[C@@H](OC(=O)c1ccccc1)C(=O)O)c1ccccc1	inactive	inactive	inactive	inactive	inactive	inactive	inactive	inactive	inactive	inactive	inactive	inactive	inactive							
CCCCN1C[C@H](O)[C@@H](O)[C@H](O)[C@H]1CO		inactive	inactive	inactive	inactive	inactive	inactive	inactive	inactive	inactive	inactive	inactive								
OC[C@H]1O[C@@H](O[C@H]2[C@H](O)[C@@H](O)[C@H](O)O[C@@H]2CO)[C@H](O)[C@@H](O)[C@H]1O	inactive	inactive	inactive	inactive	inactive	inactive	inactive	inactive	inactive	inactive	inactive	inactive								
C1CSCCS1		inactive	inactive	inactive	inactive	inactive	inactive	inactive	inactive	inactive		inactive	inactive							
O=C1C=CC(=O)O1	inactive	inactive	inactive	inactive	inactive	inactive	inactive	inactive	inactive	inactive	inactive	inactive	inactive							
O=c1oc2c(O)c(O)cc3c(=O)oc4c(O)c(O)cc1c4c23	inactive	inactive	inactive	inactive	inactive							inactive		0.685% [at 19 µM]	7.4% [at 15.8 µM]	21.4% [at 15.8 µM]	11.4% [at 15.8 µM]	8.17% [at 15.8 µM]	-0.41% [at 19 µM]	3.23% [at 19 µM]
CO[Si](C)(C)OC	inactive	inactive	inactive	inactive	inactive	inactive	inactive	inactive	inactive	inactive	inactive	inactive	inactive							
CC(C)(C)c1cccc(O)c1	inactive	inactive	inactive	inactive	inactive	inactive	inactive	inactive	inactive	inactive	inactive	inactive								
O=S(=O)(O)C(F)(F)F	inactive	inactive	inactive	inactive	inactive	inactive	inactive	inactive	inactive	inactive		inactive	inactive							
CN1[C@@H]2CC[C@H]1CC(OC(=O)c1c[nH]c3ccccc13)C2 (stereo partly specified)	inactive	inactive	inactive	inactive	inactive	inactive	inactive	23.9 µM (active)	inactive	inactive		inactive	inactive							
Cc1ccc(C)c(N)c1	inactive	inactive	inactive	inactive	inactive	inactive	inactive	inactive	inactive	inactive	inactive	inactive	inactive							
CCN1CC(CCN2CCOCC2)C(c2ccccc2)(c2ccccc2)C1=O (stereo unspecified)	inactive	inactive	inactive	inactive	inactive	inactive	inactive	inactive	inactive	inactive	inactive	inactive	inactive							
